Assay results from PubChem BioAssay AID463173 (ICCB-Longwood Screening Facility, Harvard Medical School, 2010).
Out of some 52,000 compounds screened, about 4,300 (8.3%) were called active. Cut-off read from the data, not from the text of the source: active = survival mostly below about 52% (no sharp cut-off); inactive = mostly above about 56%. Many of the other results were omitted from the sample, so actives are more common in it than they were.

Tested on: DeltatarO mutant
Assay: S. aureus survival, RN4220 and DeltatarO strains – OD600, teichoic acid synthesis inhibitors, primary screen (AID 463173)
Details: S. aureus RN4220 wild type/DeltatarO growth, OD600, 18 h, stronger effect = lower value, screened at 18.75 µg/mL (by protocol)

Row | Compound | survival
1 | CCN(CC)S(=O)(=O)c1ccc(NC(=O)CN(c2ccccc2)S(=O)(=O)N(C)C)cc1 | 69% (inactive)
2 | COc1ccc(CCNC(=O)c2ccc3c(c2)CCN3S(=O)(=O)c2ccc(C)cc2)cc1 | 43% (active)
3 | COc1ccccc1C1c2c(-c3ccc(Cl)cc3)n[nH]c2C(=O)N1c1ccc(C)cc1 (stereo not given) | 79% (inactive)
4 | CCCN(CCC)C(=O)Cn1c(=O)n(CCCCCC(=O)NCc2ccccc2Cl)c(=O)c2sccc21 | 81% (inactive)
5 | CN(C(=S)SCC1=CCS(=O)(=O)C1)C1CCS(=O)(=O)C1 (stereo not given) | 94% (inactive)
6 | Cc1ccc(-n2ncc3c(NCCc4ccccc4)ncnc32)cc1Cl | 65% (inactive)
7 | CC(C)Sc1nc2sc3c(c2c(=O)n1-c1ccccc1)CCCC3 | -3% (active)
8 | Cc1ccc(Nc2c(-c3ccccc3O)nc3cc(C)ccn23)cc1 | 78% (inactive)
9 | CCOc1ccc(NC(=O)C(=O)NCCc2csc(-c3ccc(C(F)(F)F)cc3)n2)cc1 | 94% (inactive)
10 | NS(=O)(=O)c1ccc(CCNC(=O)c2nc(SCc3ccccc3F)ncc2Cl)cc1 | 45% (inactive)
11 | Cn1c(=O)c2c(-c3ccc(Br)cc3)n(Cc3ccc(F)cc3)cc2n(C)c1=O | 49% (active)
12 | CCCOc1ccc(C(=O)N2CCC(c3nc4ccccc4s3)CC2)cc1 | 36% (active)
13 | CCOC(=O)c1cnc2c(ccc3ccccc32)c1Nc1cccc(Cl)c1 | 14% (active)
14 | COc1ccc(/C=C/C(=O)Nc2ccc3nc(N4CCCCC4)cc(C)c3c2)cc1OC | 43% (active)
15 | Cc1ccc(-c2nc(NC(=O)CSc3ncnc4sc5c(c34)CCC(C)C5)ns2)cc1 (stereo not given) | 69% (inactive)
16 | Cc1ccc(C)c(NC(=O)CCn2cnnn2)c1 | 148% (inactive)
17 | CC1CCN(c2nc3nonc3nc2Nc2ccc(F)cc2)CC1 | 78% (inactive)
18 | CC(=O)c1cccc(NC(=O)c2nc(-c3ccccc3)n(-c3ccccc3C)n2)c1 | 76% (inactive)
19 | CCC1CCCCN1C(=O)CSc1n[nH]c(-c2ccccc2Cl)n1 (stereo not given) | 102% (inactive)
20 | NC(=O)CCn1c2ccccc2c2ccccc21 | 78% (inactive)
21 | CC1CCCN(Cc2c(O)ccc3c(=O)c(Oc4ccccc4Cl)c(C(F)(F)F)oc23)C1 (stereo not given) | 88% (inactive)
22 | CC(=O)Nc1cccc(NC(=O)Cn2cnc3c2c(=O)n(C)c(=O)n3C)c1 | 70% (inactive)
23 | CC(C)(C)C1CCc2onc(C(=O)Nc3sc4c(c3C(N)=O)CCCC4)c2C1 (stereo not given) | 45% (active)
24 | COc1ccc(-c2nc(SCC(=O)NCC3CCCO3)c(-c3ccc(C)cc3)[nH]2)cc1OC (stereo not given) | 66% (inactive)
25 | CCOc1ccc(C(=O)Nc2cccc(-c3nc4cccnc4s3)c2C)cc1OCC | 90% (inactive)

Row | Compound | survival
26 | COc1cc(-c2nc3sccn3c2Nc2cccc(C)c2)ccc1O | 54% (inactive)
27 | Cc1ccc(NC(=O)C(C)n2nnc3sc4c(c3c2=O)CCCC4)cc1Cl (stereo not given) | 82% (inactive)
28 | CN(C)C(=O)CSc1ccc(-c2ccc(F)cc2)nn1 | 92% (inactive)
29 | Cc1ccccc1CN1C(=O)c2ccccc2Sc2ccc(C(=O)NCCc3ccccc3)cc21 | 101% (inactive)
30 | COc1ccc(C2C=C(c3ccc(Br)cc3)Nc3nnnn32)c(OC)c1 (stereo not given) | 84% (inactive)
31 | CCc1ccc(C(c2ccccc2)c2c(C)[nH]c3ccccc23)s1 (stereo not given) | 25% (active)
32 | O=C(Cc1cccs1)NC1CC(=O)N(c2ccccc2)C1 (stereo not given) | 88% (inactive)
33 | Cc1c(C(=O)N(C)C)sc2c1c(=O)n(-c1ccc(Cl)c(Cl)c1)c(=O)n2CC(=O)Nc1ccc(Br)cc1F | 144% (inactive)
34 | COC(=O)c1ccccc1NC(=O)c1cc2c(s1)-c1ccccc1OC2 | 39% (active)
35 | O=C(NCCCc1nc2ccccc2n1Cc1ccccc1Cl)c1ccco1 | 66% (inactive)
36 | CC(C)CCn1c(=O)c2sccc2n2c(CCCC(=O)NCCc3ccccc3)nnc12 | 68% (inactive)
37 | COc1ccc(Cn2ccc3nc(C)c(C(=O)NCc4ccc(C)cc4)cc3c2=O)cc1 | 60% (inactive)
38 | Cc1ccc2nc(N3CCC(C(=O)N4CCN(c5cccc(Cl)c5)CC4)CC3)[nH]c2c1 | 68% (inactive)
39 | Cc1cccc(CC(=O)NC2CC(=O)N(c3ccc4c(c3)OCCO4)C2)c1 (stereo not given) | 72% (inactive)
40 | CCOc1ccccc1CNS(=O)(=O)c1ccc2[nH]c(=O)ccc2c1 | 81% (inactive)
41 | CCOC(=O)CC(NC(=O)c1cc2cc(OC)ccc2oc1=O)c1ccc(OC)cc1 (stereo not given) | 74% (inactive)
42 | CCCCOc1ccccc1C(=O)N(Cc1cccc(F)c1)C1CCS(=O)(=O)C1 (stereo not given) | 75% (inactive)
43 | Cc1cccc(-c2nc(S(=O)(=O)c3ccc(Cl)cc3)c(N3CCCCCC3)o2)c1 | 46% (active)
44 | Cc1c(C(=O)OC2CCCC2)[nH]c2c1C(=O)CC(c1ccc(C(C)(C)C)cc1)C2 (stereo not given) | 89% (inactive)
45 | Cc1ccc(N2CCN(C(=O)c3cn(C)c4ccc(S(=O)(=O)N(C)C5CCCCC5)cc4c3=O)CC2C)cc1 (stereo not given) | 91% (inactive)
46 | CCOc1cc(C2C(C(=O)OC)=C(C)NC3=C2C(=O)c2ccccc23)cc(Br)c1OCC (stereo not given) | 47% (inactive)
47 | COc1ccc2oc(=O)c(-c3nc(-c4cccs4)no3)cc2c1 | 73% (inactive)
48 | Cn1c(=O)c2c(-c3ccccc3)n3c(c2n(C)c1=O)C(c1ccc([N+](=O)[O-])cc1)Nc1ccccc1-3 (stereo not given) | 34% (active)
49 | CC1CCN(C(=O)C(C)Sc2nc(-c3ccccc3)cc(C(F)(F)F)n2)CC1 (stereo not given) | -1% (active)
50 | CCOc1ccc(/C=C/c2nc(C#N)c(N(C)C)o2)cc1 | 102% (inactive)

Row | Compound | survival
51 | O=C(Nc1cc(-c2nc3ccccc3o2)ccc1Cl)c1ccc(Br)o1 | 54% (active)
52 | COc1ccccc1CNc1ncnc2c1c(-c1ccccc1)cn2-c1cccc(C)c1 | 80% (inactive)
53 | CN(C)CCNC(=O)C(=O)NCC(c1ccc2c(c1)OCO2)N1CCOCC1 (stereo not given) | 69% (inactive)
54 | CCOCCCn1c(SCC(=O)OCC)nc2c(sc3ccccc32)c1=O | 124% (inactive)
55 | CCSc1nc(=O)c2c(n1C)NC(=O)CC2c1ccc(O)cc1OC (stereo not given) | 57% (inactive)
56 | Cc1nn(C(=O)c2ccc(Cl)cc2)c(C)c1Sc1ccc(Cl)cc1 | 51% (active)
57 | CCOc1cccc(C2c3[nH]c4ccccc4c3CCN2C(=O)CSc2ccccc2)c1 (stereo not given) | 71% (inactive)
58 | CCCn1c(=O)n(-c2ccccc2Cl)c(=O)c2sc3ccccc3c21 | 95% (inactive)
59 | CCCCNC(=O)c1ccc2c(c1)NC(=O)C(CS(=O)(=O)Cc1ccc(F)cc1Cl)N2 (stereo not given) | 74% (inactive)
60 | COc1ccccc1CNC(=O)CCn1c(=O)c2cccn2c2cccnc21 | 80% (inactive)
61 | C#CCn1cc(/C=C(/C#N)C(=O)Nc2ccccc2)c2ccccc21 | 54% (inactive)
62 | CCOC(=O)c1csc2c1CCC/C2=N/OC(C)=O | 86% (inactive)
63 | COc1ccc(-c2nnc(SCCOc3ccccc3C)o2)cc1OC | 64% (inactive)
64 | CCN(CC)CCOC(=O)c1ccc(NC(=O)c2cc3c(s2)-c2ccccc2OC3)cc1 | -7% (active)
65 | CCc1c(C)sc2c1CCN(C(=O)Nc1cc(Cl)c(OC)cc1OC)C2c1ccccc1 (stereo not given) | 63% (inactive)
66 | O=C(NCCCc1nc2ccccc2n1Cc1ccc(Cl)cc1)c1ccco1 | 105% (inactive)
67 | COC(=O)CSc1nnc(-c2cccc(O)c2)o1 | 82% (inactive)
68 | CCOC(=O)c1ccc(NC(=O)Cn2nc(C)c3nn(-c4ccc(Cl)cc4)c(C)c3c2=O)cc1 | 102% (inactive)
69 | Clc1cccc(-n2cc(-c3ccccc3)c3c(NC4CCCC4)ncnc32)c1 | 78% (inactive)
70 | C/C(=C\C(=O)c1cccnc1)Nc1ccccc1O | 103% (inactive)
71 | Cc1ccc(CSCCC(=O)NCc2ccc(F)cc2Cl)cc1 | 118% (inactive)
72 | O=C(Nc1cccc(C(=O)OCc2cc(=O)n3nc(C4CC4)sc3n2)c1)c1cccc(Cl)c1 | 80% (inactive)
73 | Cc1cccc(N2CCN(C(=O)C3CCN(Cc4nc(-c5ccc(Cl)cc5)oc4C)CC3)CC2)c1C | 60% (inactive)
74 | Cc1ccc(CN(C(=O)COc2cccc([N+](=O)[O-])c2)c2ccccn2)cc1 | 39% (active)
75 | Cc1ccc(-n2ncc3c(NC4CCCCCC4)ncnc32)cc1Cl | 66% (inactive)

Row | Compound | survival
76 | COC(=O)c1sccc1S(=O)(=O)N(CC(=O)Nc1c(C)cccc1C)c1ccc(C)c(C)c1 | 94% (inactive)
77 | COc1cccc(OCc2nc3ccccc3n2CCOc2ccc(C)cc2)c1 | 36% (active)
78 | Cc1ccc(C(=O)CSc2nc3cc(C(=O)NC4CCCC4)ccc3c(=O)n2CC2CCCO2)cc1 (stereo not given) | 101% (inactive)
79 | c1ccc2c(c1)ncn2CCn1cnc2ccccc21 | 100% (inactive)
80 | Cc1cccn2c(=O)c(C(=O)NCCc3ccc(S(N)(=O)=O)cc3)c(O)nc12 | 51% (inactive)
81 | O=C(Cc1ccccc1)NC1CCS(=O)(=O)C1 (stereo not given) | 97% (inactive)
82 | CC(C)c1ccc(NC(=O)c2ccc(F)c(S(=O)(=O)N3CCc4ccccc43)c2)cc1 | 83% (inactive)
83 | CCc1cccc(CC)c1N(COC)C(=O)Cn1c(CC)nc2ccccc21 | 69% (inactive)
84 | O=C(c1noc2c1CCCCC2)N1CCN(c2cccc(Cl)c2)CC1 | 69% (inactive)
85 | CCc1ccc(CNc2nc3nc(C)c(Cc4ccccc4)c(=O)n3[nH]2)cc1 | 80% (inactive)
86 | CCc1nn(CC(=O)NCCc2ccc(Cl)cc2)c(=O)c2cc3c(OC)cccc3n12 | 75% (inactive)
87 | COc1ccc(CCNC(=O)c2cc3c(=O)n4cccc(C)c4nc3n2C)cc1 | 67% (inactive)
88 | COc1ccc(N(C)C(=O)c2nn(-c3ccc(C)cc3)c(=O)n(C)c2=O)c(OC)c1 | 82% (inactive)
89 | Cc1ccc2sc(-c3ccc(N)cc3)nc2c1 | 12% (active)
90 | Cc1ccccc1OCC(=O)NCC(c1ccc(Cl)cc1)N1CCCCC1 (stereo not given) | 66% (inactive)
91 | Cc1ccc(Cl)cc1-n1ncc2c(NC3CCCCC3)ncnc21 | 54% (inactive)
92 | CCc1cc2c(cc3c(=O)n(CC(=O)N4CCCCC4)nc(CC)n32)s1 | 77% (inactive)
93 | CC(=O)c1ccc(NC(=O)C(C)n2nc(-c3ccccc3)ccc2=O)cc1 (stereo not given) | 32% (active)
94 | O=C(NCc1ccc(Cl)cc1)C(=O)NCC(c1cccnc1)N1CCN(c2ccccc2)CC1 (stereo not given) | 47% (inactive)
95 | O=C(NCC(c1cccnc1)N1CCc2ccccc21)c1ccc(F)cc1 (stereo not given) | 100% (inactive)
96 | CCCCNc1ccc(-c2nc(-c3ccccc3)no2)cc1[N+](=O)[O-] | 72% (inactive)
97 | Cc1ccc(NC(=O)c2sc3ncnc(N(C)C4CCCCC4)c3c2C)cc1 | 144% (inactive)
98 | Cc1ccc(NS(=O)(=O)c2ccc3c(c2)CC(=O)N3)cc1Cl | 47% (active)
99 | O=C1COc2ccc(-c3cc(-c4ccc(F)cc4)c4c(n3)-c3cc(Cl)ccc3OC4)cc2N1 | 88% (inactive)
100 | CCC(=O)Nc1ccc(C(=O)Nc2c[nH]c(=O)[nH]c2=O)cc1 | 85% (inactive)
